PubChem BioAssay (NCI)
About 83,000 compounds went through this panel and 20% of them were active in at least one assay; those are over-represented in the sample as a whole.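 Activity criterion: percent growth below 10, measured after cells in 96-well plates were exposed to a single compound concentration for 48 hours.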 A number with no mark means an inactive call. Active and inactive are the calls of the source.

Each molecule was assayed on NCI-H522 lung (assay: NCI-60 one-dose screen, 48 h (100 = growth as untreated, 0 = no growth, -100 = all killed)). Conditions: 10 µM.
With `CC(=O)NNC(=O)c1sc(NC(C)=O)nc1C` the growth was 139%. `Nc1ccc(S(=O)(=O)c2ccc(NO)cc2)cc1` gave a growth of 79.4%. `Cc1c(Cc2ccccc2)c(=O)oc2c(C)c(OCC(=O)n3nc(C#N)cc3N)ccc12` was tested, and the growth was 79.4%. `NC(=O)CC(NC(=O)COc1ccc(Cl)cc1Cl)C(=O)O` (stereo unspecified) showed a growth of 98%. For `CCCCCCCCC1OC1CCCCCCCC(=O)O` (stereo unspecified), the growth was 97.7%. For `CC(=O)/C(=C/c1ccc(-c2ccccc2)cc1)C(=O)c1ccccc1`, the growth was 61.7%. In the case of `COc1ccc(-c2nc(Nc3nc4ccccc4[nH]3)nc(N)c2C#N)cc1`, the growth is reported as 92.5%. `CCC(CCCN1C(=O)c2ccccc2C1=O)Nc1cc(OC)cc2cccnc12` (stereo unspecified) gave a growth of 103%. Work on `CC(=O)OC1/C=C\CC/C=C\C1` (stereo unspecified) yielded a growth of 102%. For `CCc1ccc(C(=Nc2ccc(N(C)C(=O)CN3CCN(C)CC3)cc2)c2c(O)[nH]c3ccc(C(=O)OC)cc23)cc1`, the growth was -64.1% (active). Molecule `c1ccc2[nH]c(-c3ccc(OCCCCCOc4ccc(-c5nc6ccccc6[nH]5)cc4)cc3)nc2c1` has a growth of 30.9%. For `Oc1ccc(CN(Cc2ccc(C(F)(F)F)cc2)Cc2ccc(O)c3ncccc23)c2cccnc12`, the growth was 3.25% (active). `COc1ccc2nc3cc(Cl)ccc3c(NCCCNC(C)=O)c2c1` gave a growth of 52.5%. Molecule `O=C(N/N=C\c1ccc(Cl)cc1)C(=O)N/N=C\c1ccc(Cl)cc1` has a growth of 101%. `Cc1nc2c(nnn2-c2ccccc2)c2nc(-c3ccccc3)oc(=O)c12` showed a growth of 105%. For `COC(=O)c1ccc2[nH]c(O)c(C(=Nc3ccc(N(C)C(=O)CN4CCN(C)CC4)cc3)c3ccc(N)cc3)c2c1`, the growth was 75.5%.
